Reference: PubChem BioAssay (NCI)
About 79,000 compounds went through this panel and 15% of them were active in at least one assay; those are over-represented in the sample as a whole. Activity calls are given as the source filed them. Rule as the data show it: active = growth inhibition above about 70%; inactive = the rest.

Key:
[1] = NCI Yeast Anticancer Drug Screen. Data for the wt2 strain (AID 169);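 also: 0% = growth of vehicle-treated yeast cultures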; settings: S. cerevisiae wt2 strain growth inhibition, stronger effect = higher value
Summary of the method: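 Treated yeast vs. vehicle-treated yeast: growth inhibition determined.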

[2] = NCI Yeast Anticancer Drug Screen. Data for the mlh1 strain (AID 171);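 also: 0% = growth of vehicle-treated control cultures of the same strain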; settings: S. cerevisiae mlh1 strain growth inhibition, stronger effect = higher value
Summary of the method: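 A yeast strain with a defined genetic lesion serves as the test organism. Cultures receive compound or vehicle, and growth is measured.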

[3] = NCI Yeast Anticancer Drug Screen. Data for the sgs1 strain (AID 173);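 also: 0% = growth of vehicle-only control cultures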; settings: S. cerevisiae sgs1 mutant, stronger effect = higher value
Summary of the method: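 A genetically defined yeast mutant is incubated with the test compound, and its growth is compared to that of the same strain given vehicle.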

[4] = NCI Yeast Anticancer Drug Screen. Data for the mlh1 rad18 strain (AID 175); settings: S. cerevisiae mlh1 rad18 strain growth inhibition, stronger effect = higher value
Summary of the method: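 Steps: expose repair-defective yeast to compound; measure growth; express inhibition against vehicle-treated controls.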

[5] = NCI Yeast Anticancer Drug Screen. Data for the rad18 strain (AID 177); settings: S. cerevisiae rad18 mutant growth inhibition, stronger effect = higher value
Summary of the method: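 Measured value is growth inhibition of a yeast strain bearing a DNA repair alteration, referenced to vehicle-treated cells.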

[6] = NCI Yeast Anticancer Drug Screen. Data for the rad52 strain (AID 147);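 also: 0% = growth of vehicle-treated control cultures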; settings: S. cerevisiae rad52 mutant growth inhibition, stronger effect = higher value
Summary of the method: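 Here a repair-compromised yeast strain receives each compound; its growth is then quantified and normalised to vehicle-only controls.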

[7] = NCI Yeast Anticancer Drug Screen. Data for the wt1 strain (AID 149);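 also: 0% = growth of vehicle-treated wt1 cultures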; settings: S. cerevisiae wt1 strain (SPY 50644) growth inhibition, stronger effect = higher value
Summary of the method: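 Measured: growth of wt1 yeast under compound versus vehicle treatment, reported as inhibition.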

[8] = NCI Yeast Anticancer Drug Screen. Data for the rad50EPP+ strain (AID 151);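 also: 0% = growth of vehicle-treated control cultures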; settings: S. cerevisiae rad50 mutant strain, stronger effect = higher value
Summary of the method: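 Read-out is yeast growth inhibition relative to vehicle; cells used were the rad50EPP+ strain.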

[9] = NCI Yeast Anticancer Drug Screen. Data for the mgt1 strain (AID 153); settings: S. cerevisiae mgt1 mutant growth inhibition, stronger effect = higher value
Summary of the method: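 Measured: inhibition of mgt1 yeast growth by compound, normalized to vehicle-treated cultures.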

[10] = NCI Yeast Anticancer Drug Screen. Data for the rad50 strain (AID 155);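 also: 0% = growth of vehicle-only cultures of the same strain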; settings: S. cerevisiae rad50 strain growth inhibition, stronger effect = higher value
Summary of the method: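 Growth of the mutant yeast was measured after compound exposure and referenced to vehicle-treated cultures.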

[11] = NCI Yeast Anticancer Drug Screen. Data for the mec2-1 strain (AID 157); settings: S. cerevisiae mec2-1 strain, stronger effect = higher value
Summary of the method: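 Using mec2-1 yeast: add compound, measure growth, express inhibition versus vehicle-treated cultures.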

[12] = NCI Yeast Anticancer Drug Screen. Data for the rad14 strain (AID 159);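 also: 0% = growth of vehicle-treated control cultures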; settings: S. cerevisiae rad14 strain growth inhibition, stronger effect = higher value
Summary of the method: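 Here, inhibition of yeast growth was measured after compound exposure, using a strain with a genetic defect in DNA damage repair and vehicle-treated cultures as the reference.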

[13] = NCI Yeast Anticancer Drug Screen. Data for the sgs1 mgt1 strain (AID 161);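 also: 0% = growth of cultures given vehicle only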; settings: S. cerevisiae sgs1 mgt1 strain, stronger effect = higher value
Summary of the method: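 Growth of a repair-deficient yeast mutant was monitored after compound treatment and expressed as inhibition relative to vehicle-treated cultures.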

[14] = NCI Yeast Anticancer Drug Screen. Data for the CLN2oe strain (AID 163);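 also: 0% = growth of vehicle-only control cultures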; settings: S. cerevisiae CLN2oe strain, stronger effect = higher value
Summary of the method: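 Whole-cell yeast growth assay. A strain engineered for altered cell-cycle control received compound, and inhibition relative to vehicle-treated cultures was recorded.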

[15] = NCI Yeast Anticancer Drug Screen. Data for the cln2 rad14 strain (AID 165);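 also: 0% = growth equal to vehicle treated cultures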; settings: S. cerevisiae cln2 rad14 strain, stronger effect = higher value
Summary of the method: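 Yeast strain cln2 rad14, bearing defects in cell cycle control and DNA repair, serves as the test system; values reflect growth inhibition compared with vehicle.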

[16] = NCI Yeast Anticancer Drug Screen. Data for the bub3 strain (AID 167); settings: S. cerevisiae bub3 mutant strain, stronger effect = higher value
Summary of the method: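 Whole-cell yeast assay. The mutant strain was incubated with compounds, and growth inhibition was determined by comparison with vehicle-treated cells.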

[17] = at 5.0 µM (retest, dose inferred, filed as 0.5)
[18] = at 50.0 µM (retest, dose inferred, filed as 5.0)

Measured: growth inhibition

c1ccc2nc3c(nc2c1)sc1ccccc13
inactive: [1]; at 1.2 µM -2% | [1]; at 3.7 µM 1% | [1]; at 11.0 µM 6% | [1]; at 33.0 µM 13% | [1]; at 100.0 µM 9% | [2]; at 1.2 µM 4% | [2]; at 3.7 µM 3% | [2]; at 11.0 µM 19% | [2]; at 33.0 µM 28% | [2]; at 100.0 µM 23% | [3]; at 1.2 µM -2% | [3]; at 3.7 µM 20% | [3]; at 11.0 µM 43% | [3]; at 33.0 µM 51% | [3]; at 100.0 µM 37% | [4]; [17] -71% | [4]; [18] 14% | [4]; at 50.0 µM 61.9% | [5]; at 1.2 µM 4% | [5]; at 3.7 µM 21% | [5]; at 11.0 µM 45% | [5]; at 33.0 µM 52% | [5]; at 100.0 µM 47%

CNC(=O)OCc1c2ccncc2c(C)c2c1[nH]c1ccccc12
inactive: [6]; at 1.2 µM 59% | [7]; at 1.2 µM 2% | [7]; at 3.7 µM 6% | [7]; at 11.0 µM 6% | [7]; at 33.0 µM 21% | [7]; at 100.0 µM 56% | [8]; at 1.2 µM 1% | [8]; at 3.7 µM 17% | [8]; at 11.0 µM 14% | [8]; at 33.0 µM 31% | [8]; at 100.0 µM 45% | [9]; at 1.2 µM 2% | [9]; at 3.7 µM 21% | [9]; at 11.0 µM 18% | [9]; at 33.0 µM 34% | [9]; at 100.0 µM 55% | [10]; at 1.2 µM 33% | [10]; [17] 61% | [10]; at 50.0 µM 56.4% | [11]; at 1.2 µM 13% | [11]; at 3.7 µM 60% | [11]; [17] 56% | [12]; at 1.2 µM 23% | [13]; [17] 40% | [13]; [18] 13% | [13]; at 50.0 µM 51.5% | [14]; at 1.2 µM 6% | [14]; at 3.7 µM 19% | [14]; at 11.0 µM 21% | [14]; at 33.0 µM 34% | [14]; at 100.0 µM 57% | [15]; [17] 44% | [16]; at 1.2 µM -41% | [16]; at 3.7 µM -56% | [16]; [17] -12% | [16]; at 11.0 µM -27% | [16]; at 33.0 µM 0% | [16]; [18] -48% | [16]; at 50.0 µM -12.1% | [16]; at 100.0 µM 39% | [1]; at 1.2 µM -17% | [1]; at 3.7 µM -21% | [1]; at 11.0 µM -9% | [1]; at 33.0 µM -1% | [1]; at 100.0 µM 42% | [2]; at 1.2 µM 6% | [2]; at 3.7 µM 20% | [2]; at 11.0 µM 26% | [2]; at 33.0 µM 38% | [2]; at 100.0 µM 66% | [3]; at 1.2 µM 67% | [4]; [17] 33%
active: [6]; at 3.7 µM 82% | [6]; at 11.0 µM 88% | [6]; at 33.0 µM 90% | [6]; at 100.0 µM 88% | [10]; at 3.7 µM 72% | [10]; at 11.0 µM 82% | [10]; at 33.0 µM 86% | [10]; [18] 75% | [10]; at 100.0 µM 82% | [11]; at 11.0 µM 84% | [11]; at 33.0 µM 90% | [11]; [18] 89% | [11]; at 50.0 µM 73.8% | [11]; at 100.0 µM 87% | [12]; at 3.7 µM 80% | [12]; at 11.0 µM 89% | [12]; at 33.0 µM 92% | [12]; at 100.0 µM 89% | [15]; [18] 84% | [15]; at 50.0 µM 83.2% | [3]; at 3.7 µM 76% | [3]; at 11.0 µM 84% | [3]; at 33.0 µM 85% | [3]; at 100.0 µM 84% | [4]; [18] 71% | [4]; at 50.0 µM 82.8% | [5]; at 1.2 µM 89% | [5]; at 3.7 µM 93% | [5]; at 11.0 µM 93% | [5]; at 33.0 µM 91% | [5]; at 100.0 µM 87%
